# IL-1B inflam inh – inflammasome signaling inhibition, IL-1 beta readout; activity change, % at 57.5 µM; THP-1 LPS/ATP IL-1B secretion, AlphaLISA, 16 h; active compounds read low; hit rate 4.7% among 360,000; in the data active = activity change below about -50%; inconclusive = mostly about -30% to -49%
#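 Secreted IL-1B measured by AlphaLISA bead assay after 16 h compound exposure of THP-1 cells; compounds (final up to 57.5 uM) added 1 h before LPS (250 ng/mL) and ATP (1.25 mM) stimulation; lower signal means less secretion.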
# RORg inh – blocks mouse ROR gamma transcriptional activity; Drosophila S2 Gal4-RORgamma UAS-luciferase reporter, 20 h; hit rate 5.4% among 310,000; AID 2551; Potency, µM (doses to about 53.6 µM), for the others: at the highest dose activity change, negative = inhibition, actives largely listed as inhibitors; also: potency is read from the fitted curve at half-maximal effect; nearly all actives have a fitted effect of over 60% in size
# Target sequence (P51450 whole entry, looked up, the tested form may be a part): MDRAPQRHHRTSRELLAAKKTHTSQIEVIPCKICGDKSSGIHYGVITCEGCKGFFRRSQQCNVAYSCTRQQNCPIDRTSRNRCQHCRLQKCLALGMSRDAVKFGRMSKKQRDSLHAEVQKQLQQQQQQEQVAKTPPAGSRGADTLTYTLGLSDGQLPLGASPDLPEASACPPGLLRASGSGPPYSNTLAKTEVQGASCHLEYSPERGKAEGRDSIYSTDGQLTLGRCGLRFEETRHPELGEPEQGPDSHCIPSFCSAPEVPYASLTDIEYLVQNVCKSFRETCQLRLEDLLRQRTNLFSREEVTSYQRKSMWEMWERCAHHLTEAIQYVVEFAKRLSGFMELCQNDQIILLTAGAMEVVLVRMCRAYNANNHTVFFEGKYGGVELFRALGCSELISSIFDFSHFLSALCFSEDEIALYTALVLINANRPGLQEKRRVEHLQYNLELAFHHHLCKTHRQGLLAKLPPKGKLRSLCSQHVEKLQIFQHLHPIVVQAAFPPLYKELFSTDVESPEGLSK
#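 ROR gamma transcriptional activity was tracked as Gal4-UAS luciferase output in stably transfected Drosophila Schneider cells, with compound added 1 hr before 700 uM copper sulfate induction and a 20 hr ambient-temperature incubation.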
# LDHA block – LDHA (human) enzyme inhibition; AID 1347041; hit rate 0.15% among 480,000; purified LDHA, NADH/diaphorase-resazurin fluorescence; active compounds read low; P00338; activity change, % (values are at about 110 or 230 µM); in the data active = activity change below about -30%; inconclusive = mostly about -25% to -30%;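 also: plate controls were DMSO wells for no effect and wells without enzyme for full effect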
#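 Human LDH5 at 2 nM final in Tris HCl pH 7.4 with 0.06 mM NADH and 0.2 mM pyruvate, reacted 5 minutes at room temperature. Remaining NADH coupled via diaphorase/resazurin; resorufin fluorescence read at 0 and 20 minutes, normalized to enzyme-free and DMSO wells.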
# DT40 TDP1 CPT – DT40-hTDP1 cell growth loss with CPT; hit rate 12% among 420,000; Potency, µM (titrated, usually from 46.2 µM), without a hit: at the highest dose activity change, negative = growth inhibition, hits mostly inhibitors; chicken DT40 Tdp1-/-;hTDP1 cells + 20 nM CPT, ATP luminescence, 48 h; also: potency is read from the fitted curve at half-maximal effect; nearly all actives have a fitted effect of over 55% in size
#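 Cell growth measured by CellTiter-Glo luminescence after a minimum 48 h, 37 C compound exposure with 20 nM CPT in Tdp1-knockout DT40 cells stably expressing hTDP1, seeded 400/well; qHTS titration format.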
# TDP1 cell noCPT – qHTS for Inhibitors of human tyrosyl-DNA phosphodiesterase 1 (TDP1): qHTS in cells in absence of CPT; DT40 Tdp1-/- hTDP1 cells, no CPT, ATP luminescence, 48 h; Potency, µM (doses to about 46.2 µM), inactives show top-dose activity change, negative = growth inhibition, actives largely listed as inhibitors; hit rate 15% among 420,000; also: potency is read from the fitted curve at half-maximal effect; nearly all actives have a fitted effect of over 55% in size
#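 Growth of hTDP1-complemented DT40 Tdp1-knockout cells is measured by ATP luminescence after at least 48 hr compound exposure at 37 °C, with DMSO substituting for the 20 nM CPT used in the parallel screen.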
# VP16 counter – counter-screen for ROR gamma inhibitors: Gal4-VP16 reporter; Drosophila S2 Gal4-VP16 UAS-luciferase, luminescence, 20 h; Potency, µM (highest dose often 53.6 µM), inactives show at the top dose activity, negative = inhibition, actives largely listed as inhibitors; hit rate 3.5% among 310,000;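 also: Gal4-VP16 expression switched on by copper sulfate through the metallothionein promoter; potency is read from the fitted curve at half-maximal effect; nearly all actives have a fitted effect of over 50% in size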
# The depositor's hits bear a star; ? = inconclusive; · = no result given; ! = not active in a repeat. Sampled rows, rich in hits. Any-hit rate of the full collection: about 18%. Unless noted, calls follow the shape of the dose curve; as a rule, active = well fitted curve in the direction sought with a large enough effect; inconclusive = small, poorly fitted or top-dose-only effect, or another doubt; inactive = no such curve, though single readings can be large; an effect the other way counts as inactive or inconclusive. Unless noted, % is scaled to controls: 0 for no effect and ±100 for the full control effect.
SMILES,IL-1B inflam inh,RORg inh,LDHA block,DT40 TDP1 CPT,TDP1 cell noCPT,VP16 counter
O=[N+]([O-])c1ccccc1-c1ccc(/C=N/O)o1,·,·,11,·,·,·
N#CC(=C=[N-])C1=C(C#N)C(c2ccccc2F)C([n+]2ccccc2)C(O)(C2CC2)N1 (stereo unspecified),-3,6%,6,-5%,1%,-1%
Cc1cc(C)cc(N(CC(=O)N/N=C/c2ccncc2)S(=O)(=O)c2ccccc2)c1,-54*,-19%,4,-27%,-27%,-8%
CCCc1ccc(C(=O)COC(=O)c2cccc(S(C)(=O)=O)c2)cc1,·,·,3,·,·,·
O=S(=O)(NCC(c1ccco1)N1CCN(c2ccc(F)cc2)CC1)c1cc(F)ccc1F (stereo unspecified),·,·,1,18µM*,16µM*,·
CNC(=O)c1ccsc1NC(=O)c1ccccc1,?,-15%,-2,-10%,-6%,-11%
C[C@@]12CCC=C[C@H]1[C@H](c1ccccc1Br)N(Cc1ccccc1)C2=O,10,37%,3,?,16µM*,-26%
Cc1[nH][nH]c(=O)c1[C@@H](c1ccccc1[N+](=O)[O-])C(C#N)C#N,-3,-1%,5,?,-19%,1%
CC1=C(C(=O)Nc2ccc(C)cc2Cl)C2(CCCCC2)OC1=O,·,·,-9,?,16µM*,·
COC(=O)C1=C(C)N(Cc2ccccc2)C(=NCCN2CCOCC2)N[C@H]1CCc1ccccc1,-18,-14%,-3,?,23µM*,-6%
CC(C)c1nc(SCC(=O)N2CCCC2)c2ccccc2n1,?,20%,-6,-9%,?,-3%
CCOC(=O)c1ccccc1NC(=S)N1CCCCC1,14,?,-5,?,?,-1%
CCC[C@H]1CN(c2ccc(OC)cc2)C(=O)[C@@H]1CC(=O)Nc1ccccc1,-8,·,2,?,?,·
O=C(CSCc1nc2ccccc2[nH]1)N1CCN(c2ccc(F)cc2)CC1,?,?,11,23µM*,18µM*,?
COc1cc(CNC(=O)Nc2nc(C(N)Cc3ccc(Cl)cc3)cs2)cc(OC)c1OC (stereo unspecified),-74*,·,-11,?,18µM*,·
O=C(NCc1ccccc1)c1csc2c1CCCCC2,-15,-11%,-2,-13%,-14%,9%
CCCNc1c(NC(=O)NCc2cccc(OC)c2)c(=O)oc2ccccc12,·,·,7,·,·,·
CN(c1ccccc1)S(=O)(=O)c1ccccc1C(=O)OCn1nnc2ccccc2c1=O,·,·,5,·,·,·
CC1CCCC(C)N1 (stereo unspecified),·,·,2,·,·,·
O=C(O)CNS(=O)(=O)c1ccc(C(=O)/C=C/c2ccc(Cl)cc2)cc1,·,·,-2,·,·,·
O=C(CC(c1ccccc1)c1ccccc1)Nc1ccncc1,-7,0%,-6,?,?,-16%
O=C(CSc1nc(-c2ccccc2)cc(C(F)(F)F)n1)NC1CCCCC1,·,·,1,·,·,·
CC(C)CN(C)Cc1c(C(=O)N2CCc3ccccc3C2)nc2ccc(Cl)cn12,-83*,-5%,-4,18µM*,21µM*,6%
O=C(Nc1ccccc1)Nc1nc(-c2ccc(F)c(F)c2)cs1,15,-6%,-7,5.8µM*,2.9µM*,-1%
COc1ccc(/C=N/NC(=O)c2cc(C)oc2C)cc1OCc1ccccc1,-24,10µM*,1,?,?,?
SMILES,IL-1B inflam inh,RORg inh,LDHA block,DT40 TDP1 CPT,TDP1 cell noCPT,VP16 counter
CCCC(=O)Nc1nc2ccc(S(=O)(=O)N3CCCCC3)cc2s1,30,23%,-2,1.3µM*,1.3µM*,-2%
CCCCCCCCN1c2ccccc2S(=O)c2ccccc21,·,·,-7,·,·,·
CCOc1ccccc1NC(=O)c1cccc(NC(=O)CC(c2ccccc2)c2ccccc2)c1,-11,11%,-8,23µM*,26µM*,-5%
CCCCCc1cc(=O)oc2c(C(CCN3CCCC(C)C3)c3ccc(OC)cc3)c(OC)cc(OC)c12 (stereo unspecified),-54*,3%,3,?,23µM*,2%
COc1cc(C(=O)NCc2ccc(S(N)(=O)=O)cc2)ccc1OCC(=O)Nc1cccc(C(F)(F)F)c1,6,·,-3,-3%,?,·
CN(C(=O)CCn1cnc2c1c(=O)n(C)c(=O)n2C)C1CCCC1,·,·,-19,·,·,·
CN(C)c1ccc(-c2n(C)c3ccccc3[n+]2C)cc1,-80*,27%,9,1.6µM*,0.82µM*,?
COCCCNC(=O)C[C@H]1C[C@H](C(=O)N2CCCCC2)[C@@]2(C)c3[nH]c4cc(-c5ccco5)ccc4c3CCN2C1=O,-12,·,-2,16µM*,?,·
CCOc1cc(Br)c(C2C(C#N)=C(N)Oc3c2ccc2ccccc32)cc1OC (stereo unspecified),·,·,-10,·,·,·
CCc1ccc2c(c1)c(N=NC1=NC(=O)CS1)c(O)n2CC,-6,11µM*,5,?,?,?
COc1ccccc1CNC(=O)c1scnc1C,·,·,1,·,·,·
O=C1C=CC2C(c3ccc4c(c3)OCO4)CC1N2Cc1ccccc1 (stereo unspecified),-18,-3%,3,8.2µM*,6.5µM*,-5%
CCCCNc1c(C(=O)OCC)c(C)nc2c1cnn2CC,1,32µM*!,7,13µM*,21µM*,?
COC(=O)[C@]12CCCCC=C1N(CCc1ccc(OC)c(OC)c1)C(=O)[C@H](CC(=O)N1CCCC1)C2,?,·,-1,?,?,·
Cc1cc(C(=O)OCC(=O)NCc2ccc(F)cc2)c2ccccc2n1,0,·,0,?,-11%,·
Fc1cccc(NC(=S)NNc2ccccc2)c1,0,1.3µM*,34,3.3µM*,2.6µM*,2.2µM*
Cc1nc2ccc(C(=O)NCC3CN(Cc4ccccc4)CCO3)cc2nc1C (stereo unspecified),·,·,19,·,·,·
O=C(/C=C/Nc1ccc(F)cc1F)c1cccs1,-11,1.6µM*,-9,-10%,?,2.5µM*
O=C(c1ccco1)N1CCN(C(c2ccccc2)c2nnnn2Cc2cccs2)CC1 (stereo unspecified),-17,?,-2,-4%,?,-5%
Cc1ccc(NC(=O)CCCc2nc3ccccc3c(=O)[nH]2)c(Cl)c1,4,·,-2,18µM*,15µM*,·
Cc1cccn2c(=O)c(C(=O)NC3CCCCC3)c(O)nc12,-3,-36%,1,18µM*,18µM*,8%
CC1CCc2nc(NC(=O)c3ccc(S(=O)(=O)N4CCCc5ccccc54)cc3)sc2C1 (stereo unspecified),-9,6.3µM*,2,?,-27%,-20%
CN(C(=O)c1ccc(NC(=O)Cc2cccc(NC(=O)C3CCN(C(=O)CCc4ccccc4)CC3)c2)cc1)C1CCCC1,-5,·,-21,?,?,·

# Screening data deposited in PubChem by National Center for Advancing Translational Sciences (NCATS).
